Screening results (PubChem BioAssay)
Lamin A splicing – qHTS Assay for Modulators of Lamin A Splicing | HeLa LMNA splicing GFP/RFP minigene ratio, 48 h | Potency, µM (top dose mostly 46.1 µM), for inactives: at the top dose ratio change, negative = inhibition, most hits filed as inhibitors | AID 1487, 2009 | actives 0.01% (n = 200,000); active = well fitted inhibition curve with a large enough effect in the signal ratio, with a control signal flat, not every such curve was filed as active; inconclusive = small, poorly fitted or top-dose-only effect, or effect the other way, or a change in a side signal; the % refers to the signal ratio; also: potency is read from the fitted curve at half-maximal effect; % is scaled to controls: 0 for no effect and ±100 for the full control effect
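Read-out is the ratio of GFP to DsRed2 object intensity, acquired by 488 nm laser-scanning cytometry on HeLa lamin A-EGFP minigene reporter cells. Compound incubation 48 hrs at 37 °C in Opti-MEM with 2% FBS; DMSO 0.5% final.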
CBFb-RUNX1 inh – qHTS Assay for Compounds Blocking the Interaction Between CBF-beta and RUNX1 for the Treatment of Acute Myeloid Leukemia | Runt-related transcription factor 1 (Homo sapiens) + Core-binding factor subunit beta … | AlphaScreen CBFb-His/RUNX1-biotin binding, biochemical | Potency, µM (top dose mostly 59.8 µM), inactives show at the top dose activity, negative = inhibition, usual class: inhibitors | 230,000 tested, under 10 active | AID 1477, 2009; also: % of control where 0% means no effect
Target sequence (Q01196 whole entry, looked up): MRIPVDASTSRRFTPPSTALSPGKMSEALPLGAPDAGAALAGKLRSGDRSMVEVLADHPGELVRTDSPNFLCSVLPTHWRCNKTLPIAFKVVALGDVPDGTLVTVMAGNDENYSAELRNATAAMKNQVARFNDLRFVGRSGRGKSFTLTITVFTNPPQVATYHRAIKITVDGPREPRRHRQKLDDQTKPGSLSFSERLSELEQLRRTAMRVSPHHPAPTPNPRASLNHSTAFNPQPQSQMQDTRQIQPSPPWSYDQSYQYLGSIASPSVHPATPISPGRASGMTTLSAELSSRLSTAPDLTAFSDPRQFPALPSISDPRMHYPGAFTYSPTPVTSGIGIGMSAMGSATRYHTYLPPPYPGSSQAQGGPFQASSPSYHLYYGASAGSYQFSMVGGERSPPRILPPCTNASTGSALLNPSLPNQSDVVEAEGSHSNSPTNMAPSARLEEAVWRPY
Target sequence (Q13951 whole entry, looked up): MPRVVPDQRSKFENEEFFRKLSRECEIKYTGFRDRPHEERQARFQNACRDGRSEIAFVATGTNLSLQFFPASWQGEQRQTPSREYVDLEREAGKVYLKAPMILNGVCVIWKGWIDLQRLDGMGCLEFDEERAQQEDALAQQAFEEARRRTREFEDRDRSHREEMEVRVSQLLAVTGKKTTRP
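Proteins preincubated together for 20 min at RT before compound addition; 15 min later, nickel and streptavidin beads were added and left 90 min prior to AlphaScreen measurement.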
HTT aggregate – qHTS Multiplex Assay to Identify Dual Action Probes in a Cell Model of Huntington: Aggregate Formation (GFP); PC12 HttQ103-GFP aggregates, Acumen cytometry, 40 h; actives 1.1% (n = 220,000); AID 1688, 2009; Potency, µM (highest dose often 46.1 µM), for the others: top-dose activity change, negative = inhibition, most hits filed as inhibitors; also: potency is read from the fitted curve at half-maximal effect; % is scaled to controls: 0 for no effect and ±100 for the full control effect; nearly all actives have a fitted effect of over 60% in size
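Read-out: GFP aggregate count by laser scanning cytometer (488 nm excitation, 500-530 nm emission, 1–25 µm objects >6 SD above background). Cells: PC12, inducible HTTex1-Q103-GFP, 100 nM tebufenozide; compounds titrated.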
HTT cytoprotect – qHTS Multiplex Assay to Identify Dual Action Probes in a Cell Model of Huntington: Cytoprotection (ATP); PC12 HTT-Q103 induced, cytoprotection, ATP luminescence, 40 h; actives 0.14% (n = 230,000); Potency, µM (top dose mostly 56.4 µM), for inactives: cytoprotection (ATP increase), usual class: activators; AID 1471, 2008; also: potency is read from the fitted curve at half-maximal effect; % of control where 0% means no effect; nearly all actives have a fitted effect of over 45% in size
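Quantitative HTS on tebufenozide-induced (100 nM) PC12 cells expressing HTTQ103 exon 1–GFP; compounds tested as a concentration series; survival measured via cellular ATP.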
NPSR antag – qHTS Assay for Antagonists of the Neuropeptide S Receptor: cAMP Signal Transduction; Potency, µM (top dose mostly 38.3 µM), without a hit: at the highest dose activity change, negative = inhibition, actives largely listed as inhibitors; actives 1% (n = 220,000); Q6W5P4; CHO-NPSR cells, cAMP TR-FRET, antagonist mode; also: potency is read from the fitted curve at half-maximal effect; % is scaled to controls: 0 for no effect and ±100 for the full control effect; nearly all actives have a fitted effect of over 50% in size
MBNL1-CUG inh – qHTS Assay for Inhibitors of MBNL1-poly(CUG) RNA binding; Muscleblind-like protein 1 (Homo sapiens), Q9NR56; TR-FRET MBNL1-His/biotin-(CUG)12 binding, 665/545 ratio; Potency, µM (highest dose often 57.5 µM), without a hit: at the top dose activity change, negative = inhibition, actives largely listed as inhibitors; actives 0.036% (n = 280,000); active = well fitted inhibition curve with a large enough effect in the signal ratio, with a control signal flat, not every such curve was filed as active; inconclusive = small, poorly fitted or top-dose-only effect, or effect the other way, or a change in a side signal; inactive = no such curve, though single readings can be large or run the other way; the % refers to the signal ratio; also: potency is read from the fitted curve at half-maximal effect; % is scaled to controls: 0 for no effect and ±100 for the full control effect
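Compounds (final 92 nM to 58 uM) are added to His-tagged MBNL1 and biotin-(CUG)12, then terbium anti-His antibody and streptavidin-XL665 (5 nM final). After 60 min at room temperature, the 665/545 nm ratio is read.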
An asterisk follows results filed as active; ? = inconclusive; · = no result given; [ ] = another dose, or the depositor's remark. Rows were chosen to be rich in hits. Some 1.1% of all compounds tested hit in one or more screens of this group. Unless noted, calls follow the shape of the dose curve; as a rule, active = well fitted curve in the direction sought with a large enough effect; inconclusive = small, poorly fitted or top-dose-only effect, or another doubt; inactive = no such curve, though single readings can be large; an effect the other way counts as inactive or inconclusive.

SMILES | Lamin A splicing | CBFb-RUNX1 inh | HTT aggregate | HTT cytoprotect | NPSR antag | MBNL1-CUG inh
COCc1ccc(O)c2ncccc12 | 17.5% | · | 11.2µM* | -73.0%[10 µM] | 3.98µM* | 11.9%
Cc1c(N/N=C(\C#N)C(=O)c2ccc(Cl)cc2)c(=O)n(-c2ccccc2)n1C | ? | -30.5% | -1.4% | -33.6%[10 µM] | -31.5% | 4.1%
CCS(=O)(=O)N1Cc2ccccc2CC1C(=O)Nc1nnc(SCc2ccc(C#N)cc2)s1 (configuration not stated) | ? | 5.3% | 12.6µM* | -5.0%[10 µM] | 2.4% | 24.5%
CCN(CC)[C@@H](C)C(=O)N1c2ccccc2Sc2ccccc21 | · | · | · | -3.5%[1.9 µM] | · | ·
Cn1nc(C(F)(F)F)c(/C=N/OC(=O)c2ccccc2Cl)c1SCc1ccccc1Cl | ? | 22.1% | 10µM* | -47.9%[10 µM] | -26.2%[46.1 µM] | 4.7%
CCc1ccccc1O | · | -9.2%[21.7 µM] | · | -7.5% | · | ·
Cc1ccc(Nc2cc(C)nn2-c2nc(C)cc(C)n2)cc1 | ? | -4.1% | ? | 6.0%[4.97 µM] | 0.794µM* | 0.2%
CC(C)(C)c1ccc(C(=O)NCCCN2CCN(CCCNC(=O)c3ccc(C(C)(C)C)cc3)CC2)cc1 | ? | 0.0% | 7.08µM* | -53.9%[10 µM] | -58.3% | -13.6%
C[C@H]1Cc2c(-c3ccccc3)nc3c(c2CO1)CN(C(=O)c1cccnc1)CC3 | ? | 2.7%[13.1 µM] | · | -16.6%[10 µM] | · | ·
O=C(c1cnc(N2CCN(c3ccccn3)CC2)c2ccccc12)N1CCN(c2cccc(Cl)c2)CC1 | ? | -8.2% | 7.94µM* | -70.8% | -14.1% | -3.3%
O=C1C=CC2=C3c4cc(O)c(O)cc4C[C@@]3(O)COC2=C1O | · | · | · | -12.8% | · | ·
CCOc1ccccc1NC1=CC(=O)CC(c2ccccc2)C1 (configuration not stated) | ? | 1.5% | -4.8% | -41.4% | 1.26µM* | -11.1%
Cc1ccc(C2CC(C(F)(F)F)n3nc(C(=O)NCc4c(C)nn(C)c4C)c(Cl)c3N2)cc1 (configuration not stated) | ? | 0.4% | 12.6µM* | -30.1% | ? | -3.2%
Cc1ccc(C)c(NC(=O)c2cnn3ccccc23)c1 | ? | -1.0% | 12.6µM* | -103.4% | -13.0%[46.1 µM] | 3.4%
O=c1[nH]c(=O)n(-c2ccc(F)cc2)c2c1C(C(F)(F)F)(C(F)(F)F)N=C(c1ccc(F)cc1)N2 | ? | -4.2% | 3.16µM* | 13.6%[10 µM] | -31.4% | -11.0%
CC(C)C(=O)N1CCN(c2ccc(NC(=O)c3ccc([N+](=O)[O-])o3)cc2)CC1 | · | 17.7% | 4.1%[9.22 µM] | 16.3%[10 µM] | ? | ?
CCOc1ccccc1Nc1ncnc2ccc(Br)cc12 | · | · | · | · | · | 6.5%
C/C(=N\NC(=O)C(C)Oc1ccc([N+](=O)[O-])cc1)c1ccccn1 (configuration not stated) | ? | ? | 10µM* | -71.5% | -19.8%[46.1 µM] | 10.2%
COc1ccc(NS(=O)(=O)c2cc(NC(=O)C3CC3)ccc2N2CCOCC2)cc1 | · | -6.7% | 28.6% | · | -35.3% | -1.5%
CN1CCS/C1=C/C=C1/SC(=S)N(Cc2ccccc2)C1=O | -13.5% | 7.5% | 20.1% | -9.7%[10 µM] | 3.6% | ·
Cc1nnc(NC(=O)c2cccc(S(=O)(=O)N3CCc4ccccc43)c2)s1 | -8.7% | 1.0% | ? | 3.1% | 1.58µM* | -4.1%
S=C(Nc1ccc(Nc2ccccc2)cc1)Nc1ccccn1 | · | -5.4% | 2.7%[9.22 µM] | -52.2% | -40.7% | 1.1%
[O-][N+]1=c2ccc(Nc3ccccc3)cc2=NC12CCCCC2 | ? | ? | ? | -109.3% | 10µM* | ?
O=S(=O)(CCC(F)=C(F)F)c1nnnn1C1CCCCC1 | · | -1.5% | · | 3.98µM* | · | ·
c1cncc(CNCc2cccnc2)c1 | · | · | · | 21.4%[10 µM] | · | ·
SMILES | Lamin A splicing | CBFb-RUNX1 inh | HTT aggregate | HTT cytoprotect | NPSR antag | MBNL1-CUG inh
CCC(C)(C)n1nnnc1CN1CCN(C(c2ccccc2)c2ccccc2)CC1 | ? | 1.5% | 14.1µM* | 11.4%[10 µM] | ? | -4.6%
CCOC(=O)c1scc(-c2ccc(C)cc2)c1S(=O)(=O)Nc1ccc(OC)c(Cl)c1 | -7.3%[46 µM] | · | · | · | · | ·
O=C(O)c1ccc(C[n+]2c(-c3ccccc3)csc2Nc2ccccc2)cc1 | -13.8% | -27.9% | 1.5% | 18.5%[1.9 µM] | -58.1% | 2.0%
COC(=O)c1ccc(NC(=O)CN(C)S(=O)(=O)c2ccc(OC)c(C)c2)cc1 | 13.0% | 8.9% | 1.26µM* | 4.2%[10 µM] | -17.3%[46.1 µM] | -4.8%
CC#CCN1c2ccccc2[C@]23C[C@@H](C(=O)OC)N(C(=O)c4cccs4)C2=NC(C(=O)OC)=C(C(=O)OC)[C@H]13 | 5.4%[9.22 µM] | 5.8%[13.1 µM] | · | 12.9%[10 µM] | · | ·
CN1CCC(=O)N(C(CSc2ccc(Br)cc2)c2ccccc2)CC1 (configuration not stated) | · | -0.7% | · | · | · | ·
CC(C)CO/N=C1/C[C@@H](O)[C@@H](O)[C@@H]2[C@@H]3C(=O)N(Cc4ccccc4)C(=O)[C@H]3CC[C@@H]12 | · | 2.8%[13.1 µM] | · | 2.82µM* | · | ·
Cc1ccc(Cn2c(NCCc3ccccc3)nc3c2c(=O)n(C)c(=O)n3C)cc1 | ? | -1.7% | ? | -28.6% | -5.8%[46.1 µM] | -3.2%
CC(C)NC(=O)Cn1nnc(-c2ccc(Cl)cc2)n1 | -2.1% | 0.8% | 12.6µM* | -16.9%[10 µM] | 5.3%[46.1 µM] | 9.9%
O=c1[nH]c2ccccc2n1CCCSCCCn1c(=O)[nH]c2ccccc21 | ? | -4.6% | 11.2µM* | -26.7%[0.074 µM] | -9.2%[46.1 µM] | -14.4%
COc1cccc(/C=N/NC(=O)c2ccc(=O)n(C)c2)c1O | -24.7% | ? | 7.94µM* | -84.0%[10 µM] | 8.2% | ·
CCc1ccc(CNC(=O)CCCN2C(=O)CCn3nc(-c4cccn4C)cc32)cc1 | 4.6%[46 µM] | · | · | · | · | ·
C#Cc1ccc2c(c1)C(=O)N(C)Cc1c(C(=O)OCCCOC(=O)c3ncn4c3CN(C)C(=O)c3cc(C#C)ccc3-4)ncn1-2 | · | 7.4% | · | · | · | ·
c1ccc(CNc2ncnc3ccccc23)cc1 | ? | 6.0% | 4.47µM* | 4.1%[10 µM] | 2.9%[46.1 µM] | -19.2%
